Measurements as given in PubChem BioAssay (NCATS).
Inconclusive results are not listed. Activity calls are given as the source filed them. Calls come from the whole dose curve; as a rule, active = well fitted inhibition curve with a large enough effect; inconclusive = small, poorly fitted or top-dose-only effect; inactive = flat fitted curve, though single readings scatter.

How the values were obtained:
HB3 = test: qHTS profiling for inhibitors of Plasmodium falciparum proliferation (AID 504749); details: P. falciparum in erythrocytes, SYBR Green DNA, 72 h; series mostly up to 28.7 µM
Method in brief: (§1)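 SYBR Green fluorescence (ex 485 nm, em 535 nm) reports parasite DNA after 72 h compound exposure of infected red cells at 0.3% parasitemia, 2.5% hematocrit; signal normalized to 0.29 uM artemisinin and vehicle wells.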

ICS = test: as above; details: P. falciparum in erythrocytes, SYBR Green DNA, 72 h; series mostly up to 28.7 µM
Method in brief: as §1

JCK = test: as above; details: P. falciparum in erythrocytes, SYBR Green DNA, 72 h; series mostly up to 28.7 µM
Method in brief: as §1

N140 = test: as above; details: P. falciparum in erythrocytes, SYBR Green DNA, 72 h; series mostly up to 28.7 µM
Method in brief: as §1

P93_24 = test: as above; details: P. falciparum in erythrocytes, SYBR Green DNA, 72 h; series mostly up to 28.7 µM
Method in brief: as §1

P94_40 = test: as above; details: P. falciparum in erythrocytes, SYBR Green DNA, 72 h; series mostly up to 28.7 µM
Method in brief: as §1

PAD = test: as above; details: P. falciparum in erythrocytes, SYBR Green DNA, 72 h; series mostly up to 28.7 µM
Method in brief: as §1

PC15 = test: as above; details: P. falciparum in erythrocytes, SYBR Green DNA, 72 h; series mostly up to 28.7 µM
Method in brief: as §1

PC26 = test: as above; details: P. falciparum in erythrocytes, SYBR Green DNA, 72 h; series mostly up to 28.7 µM
Method in brief: as §1

PC49 = test: as above; details: P. falciparum in erythrocytes, SYBR Green DNA, 72 h; series mostly up to 28.7 µM
Method in brief: as §1

SC27B = test: as above; details: P. falciparum in erythrocytes, SYBR Green DNA, 72 h; series mostly up to 28.7 µM
Method in brief: as §1

TAB109 = test: as above; details: P. falciparum in erythrocytes, SYBR Green DNA, 72 h; series mostly up to 28.7 µM
Method in brief: as §1

TAB113 = test: as above; details: P. falciparum in erythrocytes, SYBR Green DNA, 72 h; series mostly up to 28.7 µM
Method in brief: as §1

TAB165 = test: as above; details: P. falciparum in erythrocytes, SYBR Green DNA, 72 h; series mostly up to 28.7 µM
Method in brief: as §1

W2 = test: as above; details: P. falciparum in erythrocytes, SYBR Green DNA, 72 h; series mostly up to 28.7 µM
Method in brief: as §1

CRL-7250 = normal cell line; test: Cytotoxic Profiling of Annotated Libraries Using Quantitative High-Throughput Screening (AID 1296008); details: Five cell lines viability, CellTiter-Glo ATP luminescence, 48-72 h; max response: active compounds read low; for max response: % is set by controls: 0 for no effect and ±100 for the full control effect
Method in brief: (§2)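 Cells exposed to compounds for 48 or 72 hr at 37 degrees Celsius. Viability read as ATP-coupled luminescence with CellTiter-Glo after 10 min at room temperature.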

HEK293 = test: as above; details: Five cell lines viability, CellTiter-Glo ATP luminescence, 48-72 h; max response: active compounds read low
Method in brief: as §2

HaCat = test: as above; details: Five cell lines viability, CellTiter-Glo ATP luminescence, 48-72 h; max response: active compounds read low
Method in brief: as §2

KB-3-1 = test: as above; details: Five cell lines viability, CellTiter-Glo ATP luminescence, 48-72 h; max response: active compounds read low
Method in brief: as §2

NIH3T3 = test: as above; details: Five cell lines viability, CellTiter-Glo ATP luminescence, 48-72 h; max response: active compounds read low
Method in brief: as §2
Note: nearly all actives have a fitted effect of over 60% in size.
Potency is the fitted concentration of half-maximal effect.

CCC(=O)c1c(O)cc(O)cc1O
inactive: Potency (HB3) | Potency (ICS) | Potency (JCK) | Potency (N140) | Potency (P93_24) | Potency (P94_40) | Potency (PAD) | Potency (PC15) | Potency (PC26) | Potency (PC49) | Potency (SC27B) | Potency (TAB109) | Potency (TAB113) | Potency (TAB165) | Potency (W2) | max response (CRL-7250) 1.93% | outcome (HEK293) | max response (HaCat) 3.62% | max response (KB-3-1) -16.9% | max response (NIH3T3) 0.801%

OCc1ccccc1O
inactive: Potency (HB3) | Potency (ICS) | Potency (JCK) | Potency (N140) | Potency (P93_24) | Potency (P94_40) | Potency (PC15) | Potency (PC26) | Potency (PC49) | Potency (SC27B) | Potency (TAB109) | Potency (TAB113) | Potency (TAB165) | max response (CRL-7250) 2.81% | outcome (HEK293) | max response (HaCat) -18.5% | max response (KB-3-1) -3.85% | max response (NIH3T3) 3.42%

O=C1OCCN1/N=C/c1ccc([N+](=O)[O-])o1
active: Potency (ICS) 7.94 µM | Potency (P93_24) 11.2 µM | Potency (TAB109) 7.94 µM | Potency (TAB165) 11.2 µM | Potency (W2) 15.1 µM
inactive: Potency (PC15) | max response (CRL-7250) -8.39% | max response (HEK293) -25% | outcome (HaCat) | max response (KB-3-1) -3.42% | outcome (NIH3T3)

CC(O)(P(=O)(O)O)P(=O)(O)O
inactive: Potency (HB3) | Potency (ICS) | Potency (JCK) | Potency (N140) | Potency (P93_24) | Potency (P94_40) | Potency (PAD) | Potency (PC15) | Potency (PC26) | Potency (PC49) | Potency (SC27B) | Potency (TAB109) | Potency (TAB113) | Potency (TAB165) | Potency (W2) | max response (CRL-7250) 0.923% | outcome (HEK293) | outcome (HaCat) | max response (KB-3-1) 0.618% | max response (NIH3T3) 0.0838%

COc1ccc(C2C(=O)c3ccccc3C2=O)cc1
inactive: Potency (HB3) | Potency (ICS) | Potency (JCK) | Potency (N140) | Potency (P93_24) | Potency (P94_40) | Potency (PAD) | Potency (PC15) | Potency (PC26) | Potency (PC49) | Potency (SC27B) | Potency (TAB109) | Potency (TAB113) | Potency (TAB165) | Potency (W2) | max response (CRL-7250) -6.18% | max response (HEK293) -6.61% | outcome (HaCat) | max response (KB-3-1) 1.39% | outcome (NIH3T3)

O=c1ccc2ccccc2o1
inactive: Potency (HB3) | Potency (ICS) | Potency (JCK) | Potency (N140) | Potency (P93_24) | Potency (P94_40) | Potency (PAD) | Potency (PC15) | Potency (PC26) | Potency (PC49) | Potency (SC27B) | Potency (TAB109) | Potency (TAB113) | Potency (TAB165) | Potency (W2) | outcome (CRL-7250) | outcome (HEK293) | max response (HaCat) -0.31% | max response (KB-3-1) -9.75% | outcome (NIH3T3)

CCCCCCCCCCCCCCCCCC(=O)OCC(O)CO (stereo not given)
inactive: Potency (HB3) | Potency (ICS) | Potency (N140) | Potency (P94_40) | Potency (PAD) | Potency (PC15) | Potency (PC26) | Potency (PC49) | Potency (SC27B) | Potency (TAB109) | Potency (TAB113) | Potency (TAB165) | Potency (W2) | outcome (CRL-7250) | max response (HEK293) -6.82% | max response (HaCat) 4.32% | max response (KB-3-1) -3.37% | max response (NIH3T3) 1.82%

CCCCC(CC)CN=C(N)NC(N)=NCCCCCCN=C(N)NC(N)=NCC(CC)CCCC (stereo not given)
active: Potency (HB3) 2.24 µM | Potency (ICS) 0.316 µM | Potency (JCK) 3.98 µM | Potency (N140) 1 µM | Potency (P93_24) 1.78 µM | Potency (P94_40) 1.26 µM | Potency (PAD) 0.891 µM | Potency (PC15) 2.82 µM | Potency (PC26) 1.51 µM | Potency (PC49) 2.24 µM | Potency (SC27B) 2 µM | Potency (TAB109) 1.12 µM | Potency (TAB113) 1.78 µM | Potency (TAB165) 1.26 µM | Potency (W2) 1.07 µM | Potency (CRL-7250) 7.5 µM | Potency (HEK293) 2.99 µM | Potency (HaCat) 6.68 µM

COc1c2occc2c(OC)c2c(=O)cc(C)oc12
inactive: Potency (HB3) | Potency (ICS) | Potency (JCK) | Potency (N140) | Potency (P93_24) | Potency (P94_40) | Potency (PAD) | Potency (PC15) | Potency (PC26) | Potency (PC49) | Potency (SC27B) | Potency (TAB109) | Potency (TAB113) | Potency (TAB165) | Potency (W2) | outcome (CRL-7250) | max response (HEK293) -0.27% | outcome (HaCat) | max response (KB-3-1) 9.91% | max response (NIH3T3) -9.5%
